These results are taken from PubChem BioAssay (NCATS).

Structures are written as SMILES. Results filed as inconclusive are left out. Some structures have more than one record in an assay (separate samples or runs), and their calls can disagree. Activity calls are given as the source filed them. Unless noted, calls come from the whole dose curve; as a rule, active = well fitted curve in the direction sought with a large enough effect; inconclusive = small, poorly fitted or top-dose-only effect, or another doubt; inactive = no such curve, though single readings can be large; an effect the other way counts as inactive or inconclusive.

Assay [1] can be described thus: qHTS for Inhibitors of Plasmodium falciparum (DD2) proliferation (AID 504314).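 Note: parasite DNA measured by SYBR Green fluorescence after red cell lysis; plate controls were DMSO vehicle for no effect and artemisinin wells for full effect.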 The gist of the method: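 SYBR Green growth assay: 72 h compound exposure of infected red cells (2.5% hematocrit, 0.3% parasitemia), then lysis and overnight dye staining, fluorescence 485/535 nm. Values scaled between DMSO and 0.29 uM artemisinin controls.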
A general note: Quantitative high-throughput screening tests each substance at several concentrations.

The nature of assay [2]: qHTS for Inhibitors of Plasmodium falciparum (GB4) proliferation (AID 504315).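 Note: 0% = DMSO vehicle and -100% = 0.29 µM artemisinin control; nearly all actives have a fitted effect of over 50% in size.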 The gist of the method: (§1)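 Parasite growth measured as SYBR Green DNA fluorescence (ex 485, em 535 nm) after overnight lysis following 72 h culture at 37 °C, 0.3% parasitemia, 2.5% hematocrit. Values normalized against DMSO and 0.29 uM artemisinin controls, with plate-stack correction.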
A short description of assay [3]: qHTS for Inhibitors of Plasmodium falciparum (7G8) proliferation (AID 504316). Note: nearly all actives have a fitted effect of over 65% in size. Note: potency is the fitted concentration of half-maximal effect. The gist of the method:
as §1

Assay [4] in a line: qHTS for Inhibitors of Plasmodium falciparum (HB3) proliferation (AID 504318).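 Note: 0% = DMSO vehicle and -100% = artemisinin control; nearly all actives have a fitted effect of over 60% in size.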 The gist of the method: as §1
The nature of assay [5]: qHTS for Inhibitors of Plasmodium falciparum (CP250) proliferation (AID 504320).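 Note: plate controls were DMSO vehicle for no effect and 0.29 µM artemisinin control for full effect.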 The gist of the method:
as §1

Assay [6] deals with Atrial natriuretic peptide receptor 1 (Homo sapiens) (UniProt P16066). Briefly: Natriuretic polypeptide receptor (hNpr1) antagonism - Pilot CMLD screen (AID 1347052; calls by dose curve;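 note: HEK293 cells with hNpr1 stimulated by hNppA peptide at 0.1 nM; cGMP level read as GloSensor luciferase luminescence after agonist stimulation; series mostly up to about 9.2 µM; % is set by controls: 0 for no effect and ±100 for the full control effect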).
Chain of Atrial natriuretic peptide receptor 1 (Homo sapiens) (P16066 whole entry, looked up): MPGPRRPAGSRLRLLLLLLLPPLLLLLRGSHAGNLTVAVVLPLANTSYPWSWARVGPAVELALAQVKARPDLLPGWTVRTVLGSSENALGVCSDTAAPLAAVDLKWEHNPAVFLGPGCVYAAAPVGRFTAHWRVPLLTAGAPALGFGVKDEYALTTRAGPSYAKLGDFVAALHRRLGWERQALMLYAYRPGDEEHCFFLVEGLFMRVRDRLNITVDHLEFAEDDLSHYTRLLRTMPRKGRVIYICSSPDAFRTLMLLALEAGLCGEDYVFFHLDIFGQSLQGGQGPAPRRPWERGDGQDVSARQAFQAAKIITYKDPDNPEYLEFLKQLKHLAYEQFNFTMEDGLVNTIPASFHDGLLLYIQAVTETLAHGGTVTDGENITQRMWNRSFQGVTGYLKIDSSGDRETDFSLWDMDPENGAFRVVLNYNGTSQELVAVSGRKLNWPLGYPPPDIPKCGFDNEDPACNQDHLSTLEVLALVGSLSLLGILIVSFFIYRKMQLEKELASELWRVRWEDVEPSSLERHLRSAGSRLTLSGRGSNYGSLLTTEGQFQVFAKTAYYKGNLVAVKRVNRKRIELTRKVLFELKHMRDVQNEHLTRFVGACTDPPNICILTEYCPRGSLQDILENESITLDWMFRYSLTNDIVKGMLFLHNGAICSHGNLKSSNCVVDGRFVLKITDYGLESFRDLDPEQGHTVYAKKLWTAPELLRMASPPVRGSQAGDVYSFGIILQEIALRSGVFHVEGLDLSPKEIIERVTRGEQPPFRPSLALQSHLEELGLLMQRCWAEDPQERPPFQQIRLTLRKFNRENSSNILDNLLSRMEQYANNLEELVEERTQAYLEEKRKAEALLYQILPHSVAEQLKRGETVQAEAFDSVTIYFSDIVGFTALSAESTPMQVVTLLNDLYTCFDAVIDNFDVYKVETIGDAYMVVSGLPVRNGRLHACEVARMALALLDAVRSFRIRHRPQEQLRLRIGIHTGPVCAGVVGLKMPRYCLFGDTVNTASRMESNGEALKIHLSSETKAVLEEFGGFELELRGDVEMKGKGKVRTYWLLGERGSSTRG

In the case of `C=C(C)C(=O)OC[C@@H]1CN2[C@H](c3ccc(Br)cc3)[C@H](C)CC[C@H]2C(=O)O1`, the Potency entry in assay [1], in assay [2], in assay [3], in assay [4], in assay [5] and in assay [6] was “inactive” throughout.

As for `CCN1C(=O)N[C@@H](CCc2ccccc2)[C@H](C(C)=O)[C@H]1C`, the Potency result in assay [1], in assay [2], in assay [3], in assay [4], in assay [5] and in assay [6] was “inactive” each time.

As to `COC(=O)CCCC1=CC2=C(c3ccccc3)C(=O)C(C)(OC(=O)C3CCCC3)C(=O)C2=CN1CCCCO` (configuration not stated), the Potency entry in assay [1], in assay [2], in assay [3], in assay [4], in assay [5] and in assay [6] was “inactive” in each case.

Take `COc1ccc(NC(=O)N2CCc3nc(-c4ccccc4)c4c(c3C2)CO[C@@H](C)C4)cc1`: the Potency entry in assay [1], in assay [2], in assay [3], in assay [4], in assay [5] and in assay [6] was “inactive” each time.

Consider `C=CC[C@@](C(C)=O)(C(=O)OC)[C@@H](NC(=O)OC(C)(C)C)c1ccccc1`, for which the Potency result in assay [1], in assay [2], in assay [3], in assay [4], in assay [5] and in assay [6] was “inactive” in each case.

As to `CCOC(=O)C(c1ccc(OC)c(OC)c1)C1c2ccccc2C=C(C)N1C(=O)OC` (configuration not stated), the activity, negative = inhibition in assay [1] was -0.0023% [at 1.12 µM] (inactive). Moreover, the Potency result in assay [2], in assay [3], in assay [4], in assay [5] and in assay [6] was “inactive” in each case.

As for `COc1ccc2c(c1)CO[C@H]([C@H](O)CBr)[C@H]2C=Cc1ccccc1`, the Potency result in assay [1], in assay [2], in assay [3], in assay [4], in assay [5] and in assay [6] was “inactive” each time.

Turning to `CC#CCN1C(=O)NC(c2ccccc2)C(C#N)=C1C` (configuration not stated), the Potency entry in assay [1], in assay [2], in assay [3], in assay [4], in assay [5] and in assay [6] was “inactive” in each case.

Regarding `C[C@]12O[C@@H]1[C@@H](O)C(Br)=C(CO)[C@@H]2O`, the Potency result in assay [1], in assay [2], in assay [3], in assay [4], in assay [5] and in assay [6] was “inactive” in each case.

For the molecule `COC(=O)C[C@H]1c2ccccc2[C@@H]2C(=C[C@@H](C)[C@H]3C(=O)N(c4ccccc4)C(=O)[C@H]32)N1C(=O)OC`, the Potency entry in assay [1], in assay [2], in assay [3], in assay [4], in assay [5] and in assay [6] was “inactive” in each case.

Turning to `C=CCC(O)(C#Cc1ccccc1)c1ccccc1` (configuration not stated), the Potency entry in assay [1], in assay [2], in assay [3], in assay [4], in assay [5] and in assay [6] was “inactive” each time.

As to `COC(=O)C1=C(C)N(CCC(C)O[Si](C)(C)C(C)(C)C)C(=O)N(C(C)=O)C1c1ccccc1` (configuration not stated), the Potency entry in assay [1], in assay [2], in assay [3], in assay [4], in assay [5] and in assay [6] was “inactive” throughout.

On to `C=C(C)C(O)C=CC=Cc1ccccc1` (configuration not stated), for which the Potency result in assay [1], in assay [2], in assay [3], in assay [4], in assay [5] and in assay [6] was “inactive” each time.

For the molecule `CC(C)[C@@H](OCc1ccccc1)[C@H](C)C=NO[C@H](C)c1cn([C@@H]2COC[C@@H]2O)nn1`, the Potency result in assay [1], in assay [2], in assay [3], in assay [4], in assay [5] and in assay [6] was “inactive” throughout.

As for `O=P1(O)Oc2c(c(-c3ccccc3)cc3ccccc23)-c2c(-c3ccccc3)cc3ccccc3c2O1`, the Potency result in assay [1], in assay [2], in assay [3], in assay [4], in assay [5] and in assay [6] was “inactive” each time.

For the molecule `COC(=O)N1C(C2CC2)=Cc2ccccc2C1CC(C)=O` (configuration not stated), the activity, negative = inhibition in assay [1] was -2.33% [at 1.12 µM] (inactive). Moreover, the Potency entry in assay [2], in assay [3], in assay [4], in assay [5] and in assay [6] was “inactive” each time.

Take `CCCCCCCc1cc2ccccc2c2c(C(=O)OC)cc(C(=O)OC)n12`: the Potency entry in assay [1], in assay [2], in assay [3], in assay [4], in assay [5] and in assay [6] was “inactive” each time.

Turning to `Cc1ccc(S(=O)(=O)OCCc2ccccc2)cc1`, the Potency result in assay [1], in assay [2], in assay [3], in assay [4], in assay [5] and in assay [6] was “inactive” throughout.

As to `COC(=O)NC(C(=O)OC)(C(=O)OC)c1ccccc1`, the Potency entry in assay [1], in assay [2], in assay [3], in assay [4], in assay [5] and in assay [6] was “inactive” in each case.

Regarding `CCOC(=O)NN=C1C[C@@H](O)[C@@H](O)[C@@H]2[C@H]3C(=O)N(Cc4ccc5c(c4)OCO5)C(=O)[C@@H]3CC[C@@H]12`, the Potency result in assay [1], in assay [2], in assay [3], in assay [4], in assay [5] and in assay [6] was “inactive” throughout.

For `C[C@H]1Cc2c(COc3ccccc3)nc3c(c2CO1)CN(C(=O)C1CCCCC1)CC3`, the activity, negative = inhibition in assay [1] is -0.952% [at 1.12 µM] (inactive). In addition, the Potency result in assay [2], in assay [3], in assay [4], in assay [5] and in assay [6] was “inactive” throughout.

Consider `COC(=O)CC=C1c2ccc(F)cc2[C@@H](OC)[C@@H]1C`, for which the Potency result in assay [1], in assay [2], in assay [3], in assay [4], in assay [5] and in assay [6] was “inactive” throughout.

`COc1cc(OC)c2c(c1)OC1Cc3cc(OC)c(OC)cc3C2O1` (configuration not stated): the activity, negative = inhibition in assay [1] is -3.4% [at 1.12 µM] (inactive). Moreover, the Potency entry in assay [2], in assay [3], in assay [4], in assay [5] and in assay [6] was “inactive” each time.

`COc1ccc2c(c1)C(=O)[C@H](OC(=O)Nc1ccc(OC(F)F)cc1)[C@@H](c1ccc(OC)c(Br)c1)O2`: the Potency entry in assay [1], in assay [2], in assay [3], in assay [4], in assay [5] and in assay [6] was “inactive” in each case.

For the molecule `COC1=C[C@H](C(=O)NCCNC(C)=O)[C@H](C)[C@@H](c2ccccc2)CC1=O`, the Potency result in assay [1], in assay [2], in assay [3], in assay [4], in assay [5] and in assay [6] was “inactive” each time.

On to `COc1ccc([C@]23Cc4cc(C#N)ccc4[C@H](O2)c2c(c4ccc(OC)cc4oc2=O)O3)cc1`, for which the Potency result in assay [1], in assay [2], in assay [4], in assay [5] and in assay [6] was “inactive” each time. In addition, in assay [3], the Potency is 1.69 µM (active) and inactive.

In the case of `C[C@@H]1[C@@H](c2ccccc2)Cc2nc3ccccc3nc2C[C@H]1C(=O)N1CCCC1`, the Potency entry in assay [1], in assay [2], in assay [3], in assay [4], in assay [5] and in assay [6] was “inactive” each time.
